Out of some 310,000 compounds screened, about 14,000 (4.5%) showed an effect of 50% or more. The effect is printed as a negative number. What follows is part of a selection rich in strong results, with near analogues and random picks from the rest.
The compounds below were run against human ether-à-go-go-related gene (hERG) potassium channel (human, UniProt Q12809) (assay: primary screen, population patch clamp on CHO cells stably expressing hERG; higher = less effect of the substance).
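Note: peak tail current of the secondary pulse compared with the same well before compound.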

Chain of human ether-à-go-go-related gene (hERG) potassium channel (Q12809 whole entry, looked up): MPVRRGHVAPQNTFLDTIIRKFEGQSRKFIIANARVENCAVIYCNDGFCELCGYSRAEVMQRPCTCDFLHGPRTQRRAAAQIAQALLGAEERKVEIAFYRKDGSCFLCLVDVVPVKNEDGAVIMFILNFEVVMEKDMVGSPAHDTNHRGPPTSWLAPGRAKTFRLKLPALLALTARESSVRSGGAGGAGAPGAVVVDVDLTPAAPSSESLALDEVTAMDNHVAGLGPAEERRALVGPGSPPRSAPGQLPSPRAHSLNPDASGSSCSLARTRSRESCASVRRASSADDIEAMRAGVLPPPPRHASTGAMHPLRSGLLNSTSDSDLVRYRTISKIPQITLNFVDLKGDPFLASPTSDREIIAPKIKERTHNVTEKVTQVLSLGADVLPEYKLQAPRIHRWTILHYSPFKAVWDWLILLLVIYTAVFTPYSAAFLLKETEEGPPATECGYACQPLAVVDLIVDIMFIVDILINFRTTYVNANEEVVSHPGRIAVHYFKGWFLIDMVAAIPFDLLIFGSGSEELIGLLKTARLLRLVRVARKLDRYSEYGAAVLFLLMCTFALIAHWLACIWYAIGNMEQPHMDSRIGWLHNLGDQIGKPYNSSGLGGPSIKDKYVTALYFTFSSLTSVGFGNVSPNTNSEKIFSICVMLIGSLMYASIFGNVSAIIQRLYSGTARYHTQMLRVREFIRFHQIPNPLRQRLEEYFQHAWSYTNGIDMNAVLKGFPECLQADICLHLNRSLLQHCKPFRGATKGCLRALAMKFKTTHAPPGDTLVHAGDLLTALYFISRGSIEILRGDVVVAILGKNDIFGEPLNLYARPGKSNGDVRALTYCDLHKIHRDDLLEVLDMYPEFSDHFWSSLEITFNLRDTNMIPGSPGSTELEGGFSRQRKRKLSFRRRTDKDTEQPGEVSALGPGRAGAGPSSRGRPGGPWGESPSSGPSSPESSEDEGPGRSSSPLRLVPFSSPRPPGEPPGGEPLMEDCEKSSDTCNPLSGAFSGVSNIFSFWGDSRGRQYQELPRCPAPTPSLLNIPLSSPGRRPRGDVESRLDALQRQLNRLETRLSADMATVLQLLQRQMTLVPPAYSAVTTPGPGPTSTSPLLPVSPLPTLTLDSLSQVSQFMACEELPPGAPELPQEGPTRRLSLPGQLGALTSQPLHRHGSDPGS

Compound	hERG current change (%, negative = inhibition) at 10uM [%]
O=CNC1CCCc2c1[nH]c1ccc(Cl)cc21 (centres unmarked)	-9.15
O=C(COc1ccc(S(=O)(=O)NC2CCCCC2)cc1)NC1CCCC1	-8.19
CCOC(=O)C(CC(=O)Nc1nc(C(C)=O)c(C)s1)C(C)c1ccccc1 (centres unmarked)	2.61
COc1ccc(-c2n[nH]c(=S)n2-c2ccc(C)cc2C)cc1	19.5
CC(C)(C)n1nc2c(c1NC(=O)c1ccccc1F)CS(=O)C2 (centres unmarked)	15.6
O=C(N/N=C/c1cccc(Br)c1)c1ccc(N2CCCC2=O)cc1	-57.6
N/C(=N\[N+](=O)[O-])N1CCN(C(=O)c2ccccc2)CC1	24.8
O=C(Nc1cccnc1)c1ccccc1NS(=O)(=O)c1ccc(F)cc1	-11.5
CCOC(=O)c1c(NC(=O)COc2ccccc2OCC)sc2c1CC(C)(C)NC2(C)C	13.3
CCOC(=O)c1c(C)[nH]c(C(=O)COC(=O)/C=C/c2ccc(O)c(OC)c2)c1C	2.87
COc1ccc(CNCCC(c2ccc(OC(C)C)cc2)c2ccccc2OC)cc1OC (centres unmarked)	-71.3
CC(C(=O)Nc1ccccc1-c1ccccc1)N1CCN(S(=O)(=O)c2ccccc2)CC1 (centres unmarked)	-14.3
CCN(CC)S(=O)(=O)c1ccc2c(c1)nc(SCC(=O)NCC1CCCO1)n2CC (centres unmarked)	3.12
O=C(/C=C/c1cccs1)N1CCCC1	33.1
C/C(=N/Nc1nc(-c2ccccc2)cc(-c2ccc(F)cc2)n1)c1cccc(N)c1	3.2
Cn1c(COc2ccc(C(=O)O)cc2)nc2ccccc21	14.7
COCCN(C(=O)CNC(=O)c1ccco1)C(C(=O)NC1CCCCC1)c1cccnc1 (centres unmarked)	20.1
CCN(CC)C(=O)CSc1nnc([C@H](CCSC)NC(=O)OC(C)(C)C)o1	-8.26
O=C(CCCNC(=O)/C(=C\c1ccc(F)cc1)NC(=O)c1ccccc1)OCc1ccccc1	-77.1
CCOC(=O)c1c(NC(=O)COC(=O)Cc2c[nH]c3ccccc23)sc(C(=O)N(C)C)c1C	-62.5

Compound	hERG current change (%, negative = inhibition) at 10uM [%]
CCOc1cc(CN2CCCC(N3CCN(c4ccc(F)cc4)CC3)C2)ccc1OC (centres unmarked)	-62.7
O=C(CCc1c[nH]c2ccccc12)NCc1ccco1	32.4
CC1CCCN(CCC(=O)Nc2ccc(F)c(F)c2)C1 (centres unmarked)	-30.1
CC(C)[C@H](NC(=O)C1CCN(S(=O)(=O)c2ccc(F)cc2)CC1)C(=O)N1CCCCCC1	5.18
N#Cc1ccc(S(=O)(=O)N2CCN(c3ncccn3)CC2)cc1	-17.9
CCOCCCn1c(=N)c(S(=O)(=O)c2ccccc2)cc2c(=O)n3cc(C)ccc3nc21	-19.1
Cc1cc(C)c(S(=O)(=O)c2cc(F)ccc2C)c(=O)[nH]1	18.1
Cc1cc(F)ccc1S(=O)(=O)N1CCCOC1CNC(=O)C(=O)NCc1ccc2c(c1)OCO2 (centres unmarked)	-26.9
Cc1cc(C)c2c(CN3CCCCC3C)cc(=O)oc2c1.Cl (centres unmarked)	13.9
CCN1C(=O)CC(N2CCN(c3ccc(C(=O)c4ccncc4)cc3)CC2)C1=O (centres unmarked)	-12.3
CCN(CC)C(=O)Oc1ccc2c(=O)c(-c3ccc(OC)cc3)c(C)oc2c1	-35.8
O=C(NC1CCN(Cc2ccccc2)CC1)c1cccc(S(=O)(=O)Nc2ccc(Br)cc2)c1	-59.7
O=C(Cn1cnc2ccccc2c1=O)Nc1nnc(SCc2ccc(Cl)cc2)s1	10.9
CS(=O)(=O)c1ccc(C(=O)NCCN2C(=O)S/C(=C\c3cccnc3)C2=O)cc1[N+](=O)[O-]	1.32
O=C(OCc1ccc(Br)cc1)c1ccncc1	5.25
COc1ccc(N2CCN(S(=O)(=O)c3cc4c5c(c3)C(C)C(=O)N5CCC4)CC2)cc1 (centres unmarked)	3.36
CCN(CC)S(=O)(=O)c1cccc(-c2nnc(SCc3ncc(-c4ccccc4)o3)n2C)c1	-68.2
CC1CCN(C(C)C(=O)Nc2ccccc2-c2ccccc2)CC1.O=C(O)C(=O)O (centres unmarked)	-15.4
O=C(CN1C(=O)C(=O)N(C2CCCC2)C1=O)NCCc1ccc(Cl)cc1Cl	10.4
COCCN(Cc1cn(C)nc1-c1ccccc1F)C(C)C	15.5

Compound	hERG current change (%, negative = inhibition) at 10uM [%]
CCOC(=O)c1c(-c2ccccc2)oc2ccc(O)c(CN(C)C)c12	-40.2
COC(=O)C1=C(C(=O)OC)[C@@H]2N(C)c3ccccc3[C@@]23C[C@@H](C(=O)OC)N(C(=O)c2ccc(Br)cc2)C3=N1	-1.06
Fc1cccc(-c2cc3nc4c(c(N5CCOCC5)n3n2)CCCC4)c1	-24.1
Cc1cccc(NC(=O)CSc2nc(=O)n(CCCN3CCOCC3)c3c2CCCC3)c1	-42.4
Cc1cc(-c2nn(-c3ccccc3F)cc2CN2CCC(O)CC2)c(C)s1	-28.9
Cc1nc(NC(=O)CSc2nnc(Cn3nnc4ccccc43)n2C)sc1C	0.783
O=C(Nc1ccccc1C(=O)N1CCCC1)c1ccc(Cl)cc1Cl	14
C=CCn1c(COc2ccccc2)nnc1SCc1ccc(C#N)cc1	-68.2
CC(=O)c1cccc(NC(=O)C(CC(C)C)NC(=O)C2CCCCC2)c1 (centres unmarked)	-4.77
O=C(NCc1ccco1)c1cnc2ccccn2c1=O	-3.03
CCC1Oc2ccc(C)cc2N(CC(=O)N2CCN(c3ccc(F)cc3)CC2)C1=O (centres unmarked)	-54.1
COc1ccc(-c2cc(-c3ccc(Br)cc3)nc3ncnn23)cc1OC	-34.4
Fc1ccc(N2CN(Cc3cccnc3)CNC2=S)cc1	10.7
COCCn1c(SC(C)C(=O)NCC2CCCO2)nc2scc(-c3ccc(F)cc3)c2c1=O (centres unmarked)	-66.5
CCN(CCCNC(=O)CC1Oc2ccc(C)cc2NC1=O)Cc1ccccc1 (centres unmarked)	-61.5
Cn1nccc1C(=O)N1CCC(Cc2ccccc2)CC1	-9.69
COc1ccc(C[C@H]2CN3C(=NC[C@@H]3Cc3ccc(O)cc3)N2CCNC(=O)c2ccc(C)c(Br)c2)cc1	-74.3
Cc1cc(Cl)ccc1OCCCC(=O)N1CCN(C)CC1	-30
Cc1[nH]c2ccccc2c1C(=O)C(=O)NCC1CCCO1 (centres unmarked)	6.3

Reference: article PMC4336329 (PLoS ONE, 2015)
